For part of these data: Measured potencies and affinities stand elsewhere. Activity calls are given as the source filed them. Unless noted, how the calls were made is not given here.

Sequence of GTPase HRas (Homo sapiens) (P01112 whole entry, looked up): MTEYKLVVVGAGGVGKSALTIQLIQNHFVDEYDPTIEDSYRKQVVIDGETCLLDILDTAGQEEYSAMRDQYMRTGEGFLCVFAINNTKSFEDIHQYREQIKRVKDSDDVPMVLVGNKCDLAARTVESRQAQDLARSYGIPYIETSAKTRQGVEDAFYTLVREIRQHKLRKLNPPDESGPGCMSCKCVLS

The first assay has as its target GTPase HRas (Homo sapiens) (UniProt P01112). Kind of assay: Ras wt fluorescent GTP loading blockade – biochemical, wildtype, multiplex bead flow cytometry, dose response (AID 1335;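 active means fitted half-maximal concentration within 10 nM to 100 µM, steepness 0.5 to 2, significant signal drop, low assay interference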). Conditions: bead-based flow cytometry, Bodipy-GTP binding to GST-Ras; at 100 µM (top of the series) unless noted. A general note: Flow cytometry measures light scatter and fluorescence of single cells or particles in a stream.
Turning to `COc1ccc(-c2c3c(nc4sc5c(=O)[nH]c(C)nc5c24)CCC3)cc1`, the GTP binding, percent of control was 49.1%.

With `COc1cc(C)c2c(c1C=O)Oc1c(c(C)c(O)c3c1C(O)OC3=O)OC2=O` (stereo not drawn), the GTP binding, percent of control is 102%.

`COc1ccc(/C=N/NC(=S)Nc2cc(S(=O)(=O)N3CCOCC3)ccc2N2CCOCC2)cc1O` had a GTP binding, percent of control of 80.8%.

Compound `O=C(O)CCCCCNS(=O)(=O)c1cccc2c1C(=O)c1ccccc1C2=O` registered a GTP binding, percent of control of 45.9%.

Take `O=C(Nc1cnn(C23CC4CC(CC(C4)C2)C3)c1)c1cnn2cccnc12`: the GTP binding, percent of control was 94.2%.

Compound `CCOc1ccc(NC(=S)N=Nc2c(O)[nH]c3ccccc23)cc1` gave a GTP binding, percent of control of 74.3%.

The compound `O=C(O)Cn1c(SCCOc2ccccc2Cl)nc2ccccc21` came in with a GTP binding, percent of control of 86.5%.

Compound `COc1ccc(S(=O)(=O)N2CCOCC2)cc1C(=O)Nc1nc2ccccc2s1` registered a GTP binding, percent of control of 55.9%.

`COC(=O)c1ccc(/C=N/Nc2nc(-c3ccc(Cl)cc3Cl)cs2)cc1` displayed a GTP binding, percent of control of 81.6%.

Consider `CN1/C(=C\C=C(/C#N)C(=O)Nc2ccc(Cl)cc2)C(C)(C)c2ccccc21`, for which the GTP binding, percent of control stood at 80%.

Compound `COc1cccc(C2CC(c3ccccc3)=NN2S(=O)(=O)c2ccc(C)cc2)c1OC` (stereo not drawn) came in with a GTP binding, percent of control of 141%.

In turn, `Cc1cc(C)n2nc(SCCOc3ccccc3)nc2n1` came in with a GTP binding, percent of control of 71.1%.

As to `Cc1nc(NC(=O)/C=C/c2ccc(Cl)cc2Cl)sc1C(=O)N(C)C`, the GTP binding, percent of control came out at 61.1%.

With `O=C1OC(c2ccc(F)cc2)=C/C1=C\c1ccc([N+](=O)[O-])o1`, the GTP binding, percent of control was 91.4%.

`CC(=O)N1C(=O)/C(=C2\SC(=S)N(NC(=O)c3ccc(O)cc3)C2=O)c2ccccc21` yielded a GTP binding, percent of control of 70.8%.

For `O=C(Cn1c(-c2cscn2)nc2ccccc21)Nc1cc(F)ccc1F`, the GTP binding, percent of control came out at 75.9%.

The compound `COc1ccc(OC)c(C(C(=O)NCc2ccco2)N(C(=O)Cn2nnc3ccccc32)C2CC2)c1` (stereo not drawn) returned a GTP binding, percent of control of 58%.

`Cc1ccc(-n2nc3c(SCCN4CCOCC4)nnc(C)c3c2C)cc1` yielded a GTP binding, percent of control of 64.6%.

`Cc1cc2nc3c(=O)n(C4CCCCC4)c(=O)[nH]c3nc2cc1N` returned a GTP binding, percent of control of 53.2%.

In the case of `COc1ccccc1OCCn1cc(C(=O)O)c2ccc(C)cc21`, the GTP binding, percent of control was determined as 184%.

In turn, `Cc1cccc(C)c1CCNc1ncccc1C(=O)O` displayed a GTP binding, percent of control of 245%.

The compound `COc1cc(-c2cc(-c3ccc(O)cc3)nc(N)c2C#N)ccc1O` displayed a GTP binding, percent of control of 70.9%.

In turn, `COc1ccc(-c2cc(C(F)(F)F)n3nc(C(=O)O)cc3n2)cc1OC` gave a GTP binding, percent of control of 67.7%.

`Cc1ccc(/C=C2\SC(=S)N(C(Cc3ccccc3)C(=O)O)C2=O)cc1` (stereo not drawn) gave a GTP binding, percent of control of 81.2%.

Turning to `COc1ccc(S(=O)(=O)Cc2ccc(C(=O)N3CCN(c4cccc(C)c4C)CC3)o2)cc1`, the GTP binding, percent of control stood at 62.1%.

In the case of `Cc1ccc(C2=NN(CCC(=O)NCc3ccc4c(c3)OCO4)C(=O)CC2)cc1`, the GTP binding, percent of control worked out at 60.2%.

The compound `Cc1ccc(CSc2ncccc2C(=O)O)cc1` gave a GTP binding, percent of control of 199%.

`O=C(O)c1cccc(-n2cccc2/C=C2/NC(=O)N(c3ccc(Cl)cc3)C2=O)c1` came in with a GTP binding, percent of control of 64.3%.

The compound `CCN1C(=O)C(CC(=O)Nc2ccc(F)cc2)N(CCc2ccc(OC)cc2)C1=S` (stereo not drawn) yielded a GTP binding, percent of control of 78.6%.

The compound `CCn1cc(C(=O)O)c(=O)c2cc(F)c(N/N=C/c3ccccc3)cc21` returned a GTP binding, percent of control of 58.9%.

In turn, `O=C(O)CC/C(=C\c1ccc(N2CCOCC2)c([N+](=O)[O-])c1)c1nc2ccccc2s1` showed a GTP binding, percent of control of 71.9%.

The compound `O=C(COc1ncnc2cc([N+](=O)[O-])ccc12)NC(=O)NC1CCCCC1` displayed a GTP binding, percent of control of 70.8%.

On to `COc1ccccc1OCc1cccc(C(=O)O)c1`, for which the GTP binding, percent of control is 92.8%.

In the case of `COc1ccc(C(=O)O)c(OCc2c(C)cccc2C)c1`, the GTP binding, percent of control was determined as 208%.

`O=C(NCc1cccs1)c1cccn2c(=O)c3sccc3nc12` registered a GTP binding, percent of control of 69.2%.

Compound `Cc1cc(NC(=O)/C(C#N)=C/c2ccc(-c3ccc(SC(F)F)cc3)o2)n(-c2ccccc2)n1` yielded a GTP binding, percent of control of 96.7%.

Turning to `CCCOC(=O)NC1CCS(=O)(=O)C1` (stereo not drawn), the GTP binding, percent of control turned out to be 159%.

Compound `Cc1nc(N/N=C/c2ccc(O)cc2)c2cnn(-c3ccccc3)c2n1` showed a GTP binding, percent of control of 73.5%.

`O=C(Nc1ccc(S(=O)(=O)N2CCCc3ccccc32)cc1)C1CCCO1` (stereo not drawn) showed a GTP binding, percent of control of 79.9%.

Another assay deals with Ras-related protein Rab-7a (dog), GTP binding. The assay is described as follows: blockers of fluorescent GTP binding to Rab7 – biochemical, wildtype, multiplex bead flow cytometry, dose response (AID 1336). Conditions: bead-based flow cytometry; series mostly up to 100 µM; GTP binding, % of control: at the top concentration.
For the compound `COc1ccc(-c2c3c(nc4sc5c(=O)[nH]c(C)nc5c24)CCC3)cc1`, the “GTP binding, % of control” value was 68.2% (inactive).

Take `COc1cc(C)c2c(c1C=O)Oc1c(c(C)c(O)c3c1C(O)OC3=O)OC2=O` (stereo not drawn): the “GTP binding, % of control” value is 102% (inactive).

On to `COc1ccc(/C=N/NC(=S)Nc2cc(S(=O)(=O)N3CCOCC3)ccc2N2CCOCC2)cc1O`, for which the “GTP binding, % of control” value is 70.1% (inactive).

Regarding `O=C(O)CCCCCNS(=O)(=O)c1cccc2c1C(=O)c1ccccc1C2=O`, the “GTP binding, % of control” value is 62.7% (inactive).

With `O=C(Nc1cnn(C23CC4CC(CC(C4)C2)C3)c1)c1cnn2cccnc12`, the “GTP binding, % of control” value was 96.9% (inactive).

On to `CCOc1ccc(NC(=S)N=Nc2c(O)[nH]c3ccccc23)cc1`, for which the “GTP binding, % of control” value is 70.7% (inactive).

In the case of `O=C(O)Cn1c(SCCOc2ccccc2Cl)nc2ccccc21`, the “GTP binding, % of control” value is 71.1% (inactive).

`COc1ccc(S(=O)(=O)N2CCOCC2)cc1C(=O)Nc1nc2ccccc2s1`: the “GTP binding, % of control” value is 65.4% (inactive).

`COC(=O)c1ccc(/C=N/Nc2nc(-c3ccc(Cl)cc3Cl)cs2)cc1`: the “GTP binding, % of control” value was 69.1% (inactive).

`CN1/C(=C\C=C(/C#N)C(=O)Nc2ccc(Cl)cc2)C(C)(C)c2ccccc21`: the “GTP binding, % of control” value was 87.8% (inactive).

Regarding `COc1cccc(C2CC(c3ccccc3)=NN2S(=O)(=O)c2ccc(C)cc2)c1OC` (stereo not drawn), the “GTP binding, % of control” value is 138% (inactive).

In the case of `Cc1cc(C)n2nc(SCCOc3ccccc3)nc2n1`, the “GTP binding, % of control” value was 66.3% (inactive).

In the case of `Cc1nc(NC(=O)/C=C/c2ccc(Cl)cc2Cl)sc1C(=O)N(C)C`, the “GTP binding, % of control” value was 3.1% (inactive).

`O=C1OC(c2ccc(F)cc2)=C/C1=C\c1ccc([N+](=O)[O-])o1`: the “GTP binding, % of control” value was 75.9% (inactive).

Consider `CC(=O)N1C(=O)/C(=C2\SC(=S)N(NC(=O)c3ccc(O)cc3)C2=O)c2ccccc21`, for which the “GTP binding, % of control” value is 73.9% (inactive).

Regarding `O=C(Cn1c(-c2cscn2)nc2ccccc21)Nc1cc(F)ccc1F`, the “GTP binding, % of control” value is 84.6% (inactive).

Take `COc1ccc(OC)c(C(C(=O)NCc2ccco2)N(C(=O)Cn2nnc3ccccc32)C2CC2)c1` (stereo not drawn): the “GTP binding, % of control” value was 67.6% (inactive).

Turning to `Cc1ccc(-n2nc3c(SCCN4CCOCC4)nnc(C)c3c2C)cc1`, the “GTP binding, % of control” value was 58.3% (inactive).

For the compound `Cc1cc2nc3c(=O)n(C4CCCCC4)c(=O)[nH]c3nc2cc1N`, the “GTP binding, % of control” value is 61.2% (inactive).

In the case of `COc1ccccc1OCCn1cc(C(=O)O)c2ccc(C)cc21`, the “GTP binding, % of control” value was 71.3% (inactive).

In the case of `Cc1cccc(C)c1CCNc1ncccc1C(=O)O`, the “GTP binding, % of control” value was 102% (inactive).

For the compound `COc1cc(-c2cc(-c3ccc(O)cc3)nc(N)c2C#N)ccc1O`, the “GTP binding, % of control” value was 64.2% (inactive).

Turning to `COc1ccc(-c2cc(C(F)(F)F)n3nc(C(=O)O)cc3n2)cc1OC`, the “GTP binding, % of control” value is 62.7% (inactive).

`Cc1ccc(/C=C2\SC(=S)N(C(Cc3ccccc3)C(=O)O)C2=O)cc1` (stereo not drawn): the “GTP binding, % of control” value was 70.3% (inactive).

As to `COc1ccc(S(=O)(=O)Cc2ccc(C(=O)N3CCN(c4cccc(C)c4C)CC3)o2)cc1`, the “GTP binding, % of control” value was 60.7% (inactive).

As for `Cc1ccc(C2=NN(CCC(=O)NCc3ccc4c(c3)OCO4)C(=O)CC2)cc1`, the “GTP binding, % of control” value was 53% (inactive).

In the case of `Cc1ccc(CSc2ncccc2C(=O)O)cc1`, the “GTP binding, % of control” value was 62.8% (inactive).

Take `O=C(O)c1cccc(-n2cccc2/C=C2/NC(=O)N(c3ccc(Cl)cc3)C2=O)c1`: the “GTP binding, % of control” value was 66.7% (inactive).

Take `CCN1C(=O)C(CC(=O)Nc2ccc(F)cc2)N(CCc2ccc(OC)cc2)C1=S` (stereo not drawn): the “GTP binding, % of control” value is 61.6% (inactive).

Take `CCn1cc(C(=O)O)c(=O)c2cc(F)c(N/N=C/c3ccccc3)cc21`: the “GTP binding, % of control” value is 60% (inactive).

Regarding `O=C(O)CC/C(=C\c1ccc(N2CCOCC2)c([N+](=O)[O-])c1)c1nc2ccccc2s1`, the “GTP binding, % of control” value was 64.2% (inactive).

For `O=C(COc1ncnc2cc([N+](=O)[O-])ccc12)NC(=O)NC1CCCCC1`, the “GTP binding, % of control” value was 74% (inactive).

On to `COc1ccccc1OCc1cccc(C(=O)O)c1`, for which the “GTP binding, % of control” value is 71.8% (inactive).

Take `COc1ccc(C(=O)O)c(OCc2c(C)cccc2C)c1`: the “GTP binding, % of control” value was 85.6% (inactive).

With `O=C(NCc1cccs1)c1cccn2c(=O)c3sccc3nc12`, the “GTP binding, % of control” value was 68.9% (inactive).

As for `Cc1cc(NC(=O)/C(C#N)=C/c2ccc(-c3ccc(SC(F)F)cc3)o2)n(-c2ccccc2)n1`, the “GTP binding, % of control” value was 105% (inactive).

Turning to `CCCOC(=O)NC1CCS(=O)(=O)C1` (stereo not drawn), the “GTP binding, % of control” value was 59.8% (inactive).

Regarding `Cc1nc(N/N=C/c2ccc(O)cc2)c2cnn(-c3ccccc3)c2n1`, the “GTP binding, % of control” value is 82.7% (inactive).

With `O=C(Nc1ccc(S(=O)(=O)N2CCCc3ccccc32)cc1)C1CCCO1` (stereo not drawn), the “GTP binding, % of control” value is 67.9% (inactive).

For the origin of these results see PubChem BioAssay.
